Source: the supplement of paper PMC6555819

Experiments:
Assay in all cases: PBM binding z-score (relative to random genomic background probes); higher = stronger binding; sequences stand for … in GC…GCGATTGACAGCGTAGAATGAAGG
[1] = test system: PPARg:RXRa IVT, anti-PPARg (NR concentration 270 nM, RXRa partner concentration 90 nM)
Procedure, shortened: (§1)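 Ligand-free nuclear receptor dimers were applied to custom Agilent 4×180K protein-binding microarrays whose double-stranded probes carried direct-repeat seeds, single-nucleotide variants, half-site ablations and random human genomic background sequences in 34-nt variable regions. Incubation lasted 1 h. Binding z-scores were computed against the random background probes from regression-normalized fluorescence.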

[2] = test system: PPARg DBDmut:RXRa IVT, anti-PPARg (DBD mutation: PPARg1 K132A/R137A, NR concentration 270 nM, RXRa partner concentration 90 nM)
Procedure, shortened: as §1

[3] = test system: PPARg DBDmut IVT, anti-PPARg (DBD mutation: PPARg1 K132A/R137A, NR concentration 270 nM)
Procedure, shortened: as §1

[4] = test system: PPARg homodimer (NR concentration 180 nM)
Procedure, shortened: as §1

[5] = test system: PXR homodimer (NR concentration 270 nM)
Procedure, shortened: as §1

[6] = test system: RARa homodimer (NR concentration 270 nM)
Procedure, shortened: as §1

[7] = test system: RARb homodimer (NR concentration 270 nM)
Procedure, shortened: as §1

[8] = test system: RARb:RXRa (NR concentration 270 nM, RXRa partner concentration 90 nM)
Procedure, shortened: as §1

[9] = test system: RARa:RXR (NR concentration 270 nM, RXRa partner concentration 90 nM)
Procedure, shortened: as §1

| Sequence | PBM binding z-score [1] | PBM binding z-score [2] | PBM binding z-score [3] | PBM binding z-score [4] | PBM binding z-score [5] | PBM binding z-score [6] | PBM binding z-score [7] | PBM binding z-score [8] | PBM binding z-score [9] |
| --- | --- | --- | --- | --- | --- | --- | --- | --- | --- |
| TGTCAAAGGTCAAAGGTAACGTAAGTATCCACAC | 7.56 | 5.45 | 6.39 | 5.28 | 1.31 | 3.71 | 5.11 | – | – |
| CGTCTAAGGTCATAGGAGGTCAGTGAAGACAGAT | 4.85 | 1.68 | 1.09 | 6.3 | 6.55 | 3.85 | 5.47 | 5.66 | – |
| GATACGGGGTCAAGGCCAGAGTACGCGTATTGAT | 6.14 | 2.81 | 2.07 | 4.21 | 1.08 | 2.18 | 4.32 | 5.26 | – |
| ACTTAGGGGTCAACGAGGTTATAGCACGCGTATA | 5.93 | 2.39 | 2.86 | 3.01 | 9.1 | 2.38 | 5.02 | – | – |
| CAAACTAGGTCACCGAAAGGTCAAAGTCCGCATG | 9.24 | 8.36 | 7.3 | 9.63 | 3.23 | 4.75 | 5.37 | – | – |
| TCTAGTGGGTCAAAGGTCACACACTCGAAATGCG | 8.52 | 2.65 | 1.71 | 4.18 | 1.74 | 2.97 | 5.22 | – | – |
| CCTTACGGGTCACGAGGTCATAGCACGACGAGCG | 6.02 | 2.06 | 1.59 | 5.34 | 2.24 | 2.17 | 4.95 | 5.23 | – |
| TGTCAAAGTTCAAAGGTTACGTAAGTATCCACAC | 5.16 | 1.58 | 1.43 | 3.27 | 4.04 | 1.12 | 4.75 | – | – |
| TATACGGGGTCAAAGGCCAGAGTACGAATGTCGA | 6.45 | 4.68 | 3.02 | 3.58 | 1.98 | 1.66 | 4.34 | 5.29 | – |
| TCTAGTTGGTCAAAGGTCACGCACTCGAAATGCG | 6.68 | 3.73 | 2.56 | 6.55 | 1.96 | 4.59 | 5.32 | – | – |
| ATATGTAGGTTAAAGGTCATTCAGGTTGGTTCGC | 8.56 | 4.82 | 3.73 | 4.43 | 7.91 | 3.28 | 4.8 | 4.74 | – |
| ACTTACGGGTCAACGAGGTCATAGCACGCGTATA | 5.29 | 2.33 | 3.32 | 4.63 | 11.6 | 2.3 | 5.04 | 4.82 | 7.02 |
| CAAACGAGGTCACCGGAAGGTCAAAGTCCGCATG | 7.57 | 4.42 | 0.844 | 6.98 | 6.23 | 2.61 | 6.03 | – | – |
| TATACAGGGTCAAAGGTCAGAGTACGAATGTCGA | 6.32 | 2.47 | 1.85 | 2.64 | 1.68 | 2.73 | 5.41 | – | – |
| CAAACGAGGTCACAGAGGTCAAAGTCCGTGCGTA | 7.63 | 3.35 | 5.12 | 7.88 | 15.3 | 5.39 | 5.83 | – | – |
| GGAACGAGGGCATTCGAGTTCATAGCATGGCGAT | 2.61 | 0.143 | -0.584 | 0.888 | 14 | -0.506 | 2.4 | 2.75 | 2.84 |
| CGTCCAAGGTCAAAGGTCATTGAAGAGATGACGG | 6.27 | 2.57 | 0.832 | 5.55 | 4.59 | 5.35 | 5.63 | 6.2 | – |
| CCTCGGAGGTCAACAGGAGGTCAGAGCTGCCAGA | 4.76 | -0.0592 | -0.488 | 5.25 | 1.63 | 1.53 | 5.7 | – | – |
| CGTCCAAGGTCACAGAGGTCAGTGAATGCCGAGT | 5.63 | 1.12 | 0.337 | 3.92 | 12.2 | 2.06 | 5.82 | – | 6.75 |
| CAAAATAGGTCACGAAAGGTCAAAGTCGAATGAC | 8.54 | 5.84 | 4.87 | 10.7 | 3.21 | 7.69 | 5.79 | 6.03 | – |
